# GALK inhibitor – inhibitors of human galactokinase. P51570. Purified GALK, Kinase-Glo residual ATP luminescence. Potency, µM (doses to about 57.5 µM), for the others: top-dose activity change, negative = inhibition, actives largely listed as inhibitors. 270,000 tested, 0.007% active. AID 1868; also: potency is read from the fitted curve at half-maximal effect
# Target sequence (P51570 whole entry, looked up): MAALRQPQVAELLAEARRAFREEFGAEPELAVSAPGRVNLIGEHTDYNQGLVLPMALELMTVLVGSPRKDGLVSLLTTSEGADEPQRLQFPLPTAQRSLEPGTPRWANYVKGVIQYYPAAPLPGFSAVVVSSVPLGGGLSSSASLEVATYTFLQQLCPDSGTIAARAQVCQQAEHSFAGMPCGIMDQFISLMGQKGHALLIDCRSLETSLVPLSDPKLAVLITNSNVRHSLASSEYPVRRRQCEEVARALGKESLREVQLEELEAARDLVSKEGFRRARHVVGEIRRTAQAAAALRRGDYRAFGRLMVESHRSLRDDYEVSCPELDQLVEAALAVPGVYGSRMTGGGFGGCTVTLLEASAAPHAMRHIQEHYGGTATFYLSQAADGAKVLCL
#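 ATP-depletion format; final 35 uM ATP, 100 uM D-galactose, 5 nM enzyme; pH 8.0 HEPES/Mg2+ buffer; 60 min RT; luminescence read 10 min after detection reagent.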
# Six1-Eya2 inh – inhibitors of human Six1/Eya2 interaction; AID 651725; AlphaScreen GST-Six1/His-Eya2 binding, biochemical; active compounds read low; 360,000 tested, 0.56% active; activity change, % (no concentration beside the values); Q15475+O00167; in the data active = activity change below about -65%; inconclusive = mostly about -30% to -63%
#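 Compounds are tested against tagged Six1 and Eya2 proteins bridged by glutathione donor and nickel acceptor beads; after a one-hour incubation at 37 °C without light, AlphaScreen emission is recorded.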
# CtBP-E1A blk – CtBP/E1A binding inhibition; AlphaScreen GST-E1A/His-CtBP binding, 1536-well; active compounds read low; 340,000 tested, 0.49% active; AID 651724; activity change, % (concentration not given with the values); in the data active = activity change below about -65%; inconclusive = mostly about -30% to -63%
#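 Protein mix (5X: 125 nM each GST-E1A, His-CtBP) was incubated with pinned compound 2 h at 37 deg C in dark, in 50 mM Tris pH 8.0 buffer with 300 mM NaCl. Glutathione donor and nickel acceptor beads followed; AlphaScreen signal read after 1 h.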
# TrxR1 substrate – rat thioredoxin reductase 1 substrate activity | O89049 | purified TrxR1 substrate turnover, NADPH consumption readout | Potency, µM (highest dose often 114 µM), for the others: at the top dose activity change, negative = substrate turnover | 390,000 tested, 0.01% active | AID 588456; also: potency is read from the fitted curve at half-maximal effect; nearly all actives have a fitted effect of over 50% in size
#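 Rat TrxR1, dispensed at 90 nM, was prereduced with 400 uM NADPH (final) for 5 min at ~22 deg C, then incubated with compound 15 min before 400 uM selenite. A first-read NADPH fluorescence drop versus no-compound background flagged substrates.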
# Eya2 inh – blocks the phosphatase activity of human Eya2; AID 488837; 330,000 tested, 0.006% active; recombinant Eya2, OMFP fluorescence dephosphorylation (OMFP is methylfluorescein phosphate); Potency, µM (titrated, usually from 76.9 µM), for the others: top-dose activity, negative = inhibition, usual class: inhibitors; O00167; also: potency is read from the fitted curve at half-maximal effect
#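 Eya2 (0.2 uM) preincubated 10 min at ambient with compound, then OMFP substrate added at 50 uM; 10 min reaction in 50 mM HEPES pH 7.5, 50 mM NaCl, 5 uM MgCl2, 0.05% BSA, 1 mM DTT. Fluorescence read at Ex 485/Em 525 nm.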
# TrxR1 inh – blocks rat thioredoxin reductase 1; O89049; recombinant rTrxR1, NADPH fluorescence consumption, selenite substrate; Potency, µM (series often up to 114 µM), for the others: at the highest dose activity change, negative = inhibition, usual class: inhibitors; 390,000 tested, 1% active; also: potency is read from the fitted curve at half-maximal effect; nearly all actives have a fitted effect of over 65% in size
#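 Rat TrxR1 (90 nM in the dispensed reagent) was pre-reduced with 400 uM NADPH for 5 min at room temperature, then incubated with compound for 15 min. After 400 uM selenite was added, NADPH fluorescence (Ex 340/Em 450 nm) was followed for 8 min.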
# * = called active by the depositor; ? = inconclusive; / = not tested or not shown; [ ] = remark or other dose. An excerpt weighted towards active compounds, which were near 1.5% of everything screened. Unless noted, calls follow the shape of the dose curve; as a rule, active = well fitted curve in the direction sought with a large enough effect; inconclusive = small, poorly fitted or top-dose-only effect, or another doubt; inactive = no such curve, though single readings can be large; an effect the other way counts as inactive or inconclusive. % is scaled to controls: 0 for no effect and ±100 for the full control effect.
SMILES,GALK inhibitor,Six1-Eya2 inh,CtBP-E1A blk,TrxR1 substrate,Eya2 inh,TrxR1 inh
CCOC(=O)C1(Cc2cccc(OC)c2)CCCN(C(=O)c2ccc(OC)o2)C1 (stereo not given),-6%,-5,-4,4%,-7%,50µM*
CC(C)(C)OC(=O)N1CCC(c2c(C(=O)NCCN3CCCC3)cnn2-c2ccc(Cl)cc2)CC1,/,/,/,?,/,-37%
COc1cccc(/C=N/NC(=O)Cn2ccnc2C)c1,/,-1,5,7%,-8%,10%
O=C(O)c1cc(-c2ccc(Cl)s2)nc2ccccc12,5%,0,2,179%[57.1 µM],-1%,46%
Cc1ccccc1NC(=O)Cc1nc(COC(=O)c2ccc(S(C)(=O)=O)c([N+](=O)[O-])c2)cs1,/,-8,/,-3%,21%,3.2µM*
O=C1NC(c2ccc(Br)cc2)Nc2sc3c(c21)CCC3 (stereo not given),-2%,-9,5,5%,-16%,?
Cc1cc(C(=O)N/N=C/c2c(CO)cnc(C)c2O)c2ccccc2n1,-4%,-92*,-99*,-3%,-1%,7%
CCN(C(=O)CSc1nnc(-c2cc(OC)c(OC)c(OC)c2)o1)c1ccccc1,/,/,/,-8%,/,45µM*
CC(=O)Nc1ccccc1-c1ccccc1[N+](=O)[O-],/,-3,3,4%[2.29 µM],/,6%[2.29 µM]
CCOc1cccc(/C=N/NC(=O)c2cc(C3CC3)[nH]n2)c1O,8%,-86*,/,-6%,14%,18%
C#CC(=O)N(c1cccc(OC)c1)C(C(=O)NC1CCCC1)c1cccs1 (stereo not given),-2%,1,19,11%,-6%,?
O=C(CCl)Nc1cc(-c2ccccc2)nn1-c1ccccc1,-5%,29,40,2%,25%,22µM*
CCN(CC)C(=O)c1sc(NC(=O)c2nc3ncccn3n2)c(C(=O)OC)c1C,/,/,/,6%,/,9%
Oc1ccc(/C=N/Nc2nc(-c3cccnc3)nc3ccccc23)c(O)c1,-2%,-67*,-79*,5%,11%,29%
Cc1cc2cc(CNC(=O)c3ccc(Br)o3)ccc2n1C,2%,?,-5,10%[57.1 µM],1%,8.9µM*
Cc1cccc(-n2cnc3cc(C(=O)NCc4ccccc4Cl)ccc32)c1,/,/,/,-12%[57.1 µM],/,-4%[57.1 µM]
O=C(CCS(=O)(=O)c1ccc(Br)s1)NCc1ccccc1,-1%,-2,5,-3%[57.1 µM],-28%,-11%[57.1 µM]
CCc1cccc2c(C(O)c3c[nH]c4ccccc34)c[nH]c12 (stereo not given),/,/,/,-2%,/,1%
Cn1cnc([N+](=O)[O-])c1S(=O)(=O)Oc1cccc2ccccc12,/,-9,-10,-8%,/,?
Cc1ccc(CNC(=O)CSc2nnc(C)c3c(C)n(-c4ccccc4)nc23)cc1,/,/,/,-5%,/,1%
CCOc1ccc(C2C(C(=O)Nc3ccccc3)=C(C)Nc3nc(-c4ccccc4Cl)nn32)cc1OC (stereo not given),/,/,/,8%,/,16%
COCc1cc(=O)[nH]c(SCCS(=O)(=O)c2ccc(C)cc2)n1,1%,-3,-18,7%[57.1 µM],14%,1%[57.1 µM]
Cc1ccnc(Sc2ccc([N+](=O)[O-])cc2[N+](=O)[O-])n1,-3%,-1,0,6%,-2%,20µM*
O=C(CSc1ccc(-c2ccccn2)nn1)NCc1ccccc1,-1%,-76*,?,1%[57.1 µM],-7%,14%[57.1 µM]
CCNC(=O)N1CCN(/[N+]([O-])=N/Oc2ccc([N+](=O)[O-])cc2[N+](=O)[O-])CC1,/,/,/,-7%,/,14µM*
SMILES,GALK inhibitor,Six1-Eya2 inh,CtBP-E1A blk,TrxR1 substrate,Eya2 inh,TrxR1 inh
Cc1ccccc1NC(=O)c1c(C)oc2ccc(O)c(CN3CCOCC3)c12,/,/,/,-2%,/,17%
CN1Cc2sccc2C(c2ccc(O)c(O)c2)C1 (stereo not given),/,/,/,12%[57.1 µM],3%,?
COc1cc2c(cc1NC(=O)CSc1nnc(Cc3cccs3)n1Cc1ccco1)oc1ccccc12,-2%,-14,0,2%[57.1 µM],7%,14µM*
CCCCN(C)CCNC(=O)c1cc2cc3ccc(OC)cc3nc2o1,3%,-14,/,606%,-3%,45µM*
COC(=O)CC1C(=O)NC2CCCCC2N1C(=O)CCl (stereo not given),3%,2,-18,6%,2%,20µM*
Cc1nc([N+](=O)[O-])c(Sc2nc3ccc([N+](=O)[O-])cc3[nH]2)n1Cc1ccccc1,0%,-11,23,-13%,10%,2.5µM*
O=C(NCCSCc1cccc(Cl)c1)C1CCN(S(=O)(=O)Cc2ccccc2)CC1,/,/,/,0%,/,20%
CCCCCOc1ccc(C(=O)CCN2CCOCC2)cc1,-1%,2,5,5%[57.1 µM],-9%,10µM*
CCOC(=O)c1c(-n2cnnn2)sc2c1CCCC2,-3%,6,7,40%,?,26%
O=C(Nc1ccc(C(=O)N2CCC(N3CCCC3)CC2)cc1)c1ccc(Br)o1,/,4,3,2%,12%,56µM*
COc1ccc(Nc2nc(-c3c(C)nc4ncccn34)cs2)cc1,9%,?,/,-10%,-8%,-7%
O=C(Nc1nc2n(n1)C(c1ccccc1)C=C(c1ccccc1)N2)c1ccccc1 (stereo not given),/,/,/,10%,/,56µM*
O=C(NCC1CCCO1)c1nn2c(C(F)(F)F)cc(-c3ccc(Br)o3)nc2c1Br (stereo not given),-2%,-26,-16,6%,20%,14µM*
O=C(CSc1nc(=O)n(Cc2ccncc2)c2c1CCC2)Nc1cccc(F)c1,/,/,/,-6%[57.1 µM],/,-2%[57.1 µM]
CCc1ccc(NC(=O)CC2C(=O)N(c3ccc(F)cc3)C(=O)N2Cc2ccc(F)cc2)cc1 (stereo not given),/,/,/,4%,/,18%
COC(=O)CCC/C=C1/SCC(NC(=O)c2ccccc2)C1=O (stereo not given),1%,-14,-19,4%,-1%,25µM*
O=C1c2cccnc2-c2ncccc21,6%,-8,-5,13%[57.1 µM],3%,4%[57.1 µM]
CC(C)Cc1ccc(C(C)/C=C2/CCC(CN3CCCCC3)C2=O)cc1 (stereo not given),/,-1,-1,-10%,/,3.5µM*
Nc1ccc(N2CCCCC2)c2nonc12,7%,1,/,50µM*,2%,?
CCOc1ccccc1CNC(=O)CCCN1C(=O)COc2ccc(C)cc21,/,/,/,-6%,/,-9%
CCCCCC(=O)N(O)C1CC(=O)N(c2ccccc2)C1=O (stereo not given),3%,0,-2,-21%[57.1 µM],-9%,3.5µM*
CC(C)(C)c1ccc(C(=O)N2CCN(S(=O)(=O)c3ccc(Br)s3)CC2)cc1,/,-1,/,0%,-4%,15%

# From PubChem
